Results reported in PubChem BioAssay (NCATS).
Several values for one entry are separate records, joined by “and”; a condition that tells them apart may be missing. Identical values can stand only once. Results filed as inconclusive are left out. Where a structure was tested more than once in an assay, its records may differ in their call. Activity calls are given as the source filed them. Calls come from the whole dose curve; as a rule, active = well fitted inhibition curve with a large enough effect; inconclusive = small, poorly fitted or top-dose-only effect; inactive = flat fitted curve, though single readings scatter.

Experiment: Drug repurposing screens with cells derived from glioblastoma tumor samples (AID 1345199); note: nearly all actives have a fitted effect of over 40% in size
Conditions: GBM patient neurospheres viability, ATP luminescence, 48 h
Experimental: CD133+ cells were isolated from GBM patient biopsies and cultured as neurospheres. Neurospheres from four patients were used to screen the NCATS pharmaceutical collection (NPC) library of approved drugs and bioactive compounds. […] The neurospheres were incubated with drugs for 48 hours in 1536-well format, then assayed with an ATP content cell viability assay. […] These hits were cherry picked to confirm activity in the four original GBM lines screened plus three other slower growing GMB lines (unable to yield enough cells for a full primary screen). Variable activities of the confirmed primary hits in the different GBM patient lines were observed. The patient line 206 responded to the greatest number of compounds and line 923 responded to the least amount of active compounds.

[1] = at 20 µM (top of the series), tumour line C
[2] = at 21.2 µM (top of the series), tumour line B
[3] = at 21.2 µM (top of the series), tumour line D
[4] = at 21.3 µM (top of the series), tumour line A
[5] = at 45.9 µM (top of the series), tumour line B
[6] = at 45.9 µM (top of the series), tumour line D
[7] = at 46.1 µM (top of the series), tumour line C
[8] = at 46 µM (top of the series), tumour line A
% is set by controls: 0 for no effect and ±100 for the full control effect; potency is the fitted concentration of half-maximal effect.

CCOc1ccc2ccccc2c1C(=O)N[C@@H]1C(=O)N2[C@@H]1SC(C)(C)[C@@H]2C(=O)O
inactive: activity, negative = cell killing [1] 10.1% | activity, negative = cell killing [2] -3.6% | activity, negative = cell killing [3] -26.3% | activity, negative = cell killing [4] -12.7%

CCn1cc(C(=O)O)c(=O)c2cnc(N3CCNCC3)nc21
inactive: activity, negative = cell killing [1] -6% | activity, negative = cell killing [2] -11.9% | activity, negative = cell killing [3] -14.4% | activity, negative = cell killing [4] -22%

O=c1cc[nH]c(=S)[nH]1
inactive: activity, negative = cell killing [5] -6.45% | activity, negative = cell killing [6] -10.9% | activity, negative = cell killing [7] -27.1%

N[C@H](C(=O)O)c1ccc(O)cc1
inactive: activity, negative = cell killing [5] -10.5% | activity, negative = cell killing [6] -7.17% | activity, negative = cell killing [8] -28.4% | activity, negative = cell killing [7] -10.2%

CC/C=C(\C(=O)N[C@@H]1C(=O)N2C(C(=O)OCOC(=O)C(C)(C)C)=C(COC(N)=O)CS[C@H]12)c1csc(N)n1
active: Potency (tumour line A) 17.8 µM
inactive: activity, negative = cell killing [5] -9.61% and -1.73% | activity, negative = cell killing [6] -14.3% and 0.361% | activity, negative = cell killing [7] -12.1% and -5.64%

Nc1cc(=O)[nH]c(N)n1
inactive: activity, negative = cell killing [5] 1% | activity, negative = cell killing [6] -2.29% | activity, negative = cell killing [8] -24.4% | activity, negative = cell killing [7] 6.18%

CNC(=O)Oc1ccc2c(c1)[C@]1(C)CCN(C)[C@@H]1N2C
active: Potency (tumour line A) 35.5 µM
inactive: activity, negative = cell killing [5] -15.9% | activity, negative = cell killing [6] -13.4% | activity, negative = cell killing [7] -13.5%

Cc1c(Cl)cccc1Nc1ccccc1C(=O)O
inactive: activity, negative = cell killing [5] -21.5% | activity, negative = cell killing [6] -17% | activity, negative = cell killing [7] -5.72%

COc1ccccc1O
inactive: activity, negative = cell killing [5] -3.97% | activity, negative = cell killing [6] 4.42% | activity, negative = cell killing [8] -31.4% | activity, negative = cell killing [7] 30.9% | activity, negative = cell killing (at 91.6 µM (top of the series), tumour line B) -1.8% | activity, negative = cell killing (at 91.6 µM (top of the series), tumour line D) -26.1% | activity, negative = cell killing (at 99.2 µM (top of the series), tumour line C) -15%

CC(=O)Oc1c(C)c(C)c2c(c1C)CC[C@@](C)(CCC[C@H](C)CCC[C@H](C)CCCC(C)C)O2
inactive: activity, negative = cell killing [5] -3.11% and -14.8% and -20.3% | activity, negative = cell killing [6] -2.72% and -19.7% and -14.1% | activity, negative = cell killing [8] -21.7% and -44.1% | activity, negative = cell killing [7] -8.98% and 2.94% and -0.939%
